Laboratory results from PubChem BioAssay (NCI).
This is part of a sample that, as a whole, favours compounds with a hit. Of some 83,000 tested, about 20% had one in any assay.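 48-hour exposure, single concentration, 96-well plates; percent growth endpoint where 0 means no net growth. Active: below 10.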 A number with no mark means an inactive call. The source made the active and inactive calls.

system: HCC-2998 colon; assay: NCI-60 one-dose screen, 48 h (100 = growth as untreated, 0 = no growth, -100 = all killed); settings: 10 µM unless noted

Row | SMILES | growth
1 | COc1ccc2[nH]c3nc4cnccc4cc3c2c1 | 117%
2 | O=C(Nc1ccccc1)NS(=O)(=O)c1c[nH]c(=S)[nH]c1=O | 114%
3 | NCCCn1c2c(c3cc(-c4ccn[nH]4)ccc3c1=O)C(=O)c1ccccc1-2 | 60.6%
4 | COc1cc(-c2csc(NC(=O)Nc3ccc(C(F)(F)F)cc3)n2)cc(OC)c1OC | 19.3%
5 | COc1ccc2c(c1)C1(C(=O)N2)C(C#N)=C(c2ccccc2)Nc2c1c(-c1ccccc1)nn2-c1ccccc1 (centres undefined) | 58.1%
6 | Cc1ccc(C(=O)/C(=C/c2ccc([N+](=O)[O-])cc2)S(=O)Cc2ccccc2)cc1 (centres undefined) | 74.8%
7 | OCCNc1nc(NCCO)nc(Nc2ccc(C3=NN(c4cc(Cl)cc(Cl)c4)C(c4ccc(C(F)(F)F)cc4)C3)cc2)n1 (centres undefined) | 45.1%
8 | Cc1cnc(-c2ccc(-c3ccc(NC(=O)Nc4c(F)cc(F)cc4F)cc3F)c3c2C(=O)NC3)[nH]1 | 60.5%
9 | O=C(Nc1cccc(-c2cccc(F)c2)c1)C1CCN(Cc2cccc3cccnc23)CC1 | -70.4% (active)
10 | CC(=O)ON1CCCC(P(=O)(OCOC(=O)C(C)(C)C)OCOC(=O)C(C)(C)C)C1=O (centres undefined) | -36.8% (active)
11 | Cc1cnc(SCc2ccc(Cl)cc2Cl)nc1Nc1ccc(Cl)c(Cl)c1 | 103%
12 | O=C(O)c1cn(C2CC2)c2cc(N3CCN(Cc4nnc(Nc5ccccc5)o4)CC3)c(F)cc2c1=O | 103%
13 | C#Cc1cccc(Nc2ncnc3ccc(NC(=O)c4ccccc4)cc23)c1 | 97.7%
14 | CCOC(=O)c1c(C)nc2c(c1N)/C(=C/c1ccc[nH]1)C(=O)N2Cc1ccc(C(F)(F)F)cc1 | 91.2%
15 | O=CN1N=C(c2ccc(F)cc2)CC1c1cccc(Nc2ccnc3cc(C(F)(F)F)ccc23)c1 (centres undefined) | 76.3%
16 | Cc1cccc(C)c1NC(=O)CN(CC(C)C)CC(O)COc1ccccc1 (centres undefined) | 95.8%
17 | COc1ccccc1N1CCN(CCCOc2ccc(C(=O)/C=C3/C(=O)Nc4ccccc43)cc2)CC1 | 60.2%
18 | COc1cc(/C=C/C(=O)/C=C/c2cc3ccc(Cl)cc3n(Cc3ccccc3)c2=O)ccc1O | -73.8% (active)
19 | Cc1cc(C)n(-c2nc(-c3cccs3)c(C#N)c(=O)[nH]2)n1 | 96.7%

Row | SMILES | growth
20 | CN(C)C1=NCCN1 | 101%
21 | N#CCNc1ccc(C(=O)O)cc1 | 104%
22 | COc1ccc2c(c1)/C(=C1\S/C(=N/c3nnc(C)s3)NC1=O)C(=O)N2Cc1ccc(Cl)cc1 | 34.2%
23 | O=C(O)CCNC1CCCCC1 | 86.4%
24 | N#CC1(C#N)C2=C(CCCC2)NC(c2c(F)cccc2Cl)C1(C#N)C#N (centres undefined) | 97.6%
25 | CCOC(=O)/C(=C/c1c(-c2ccccc2)[nH]c2ccccc12)C(=O)c1ccc(Cl)cc1 | 67.1%
26 | S=C(Nc1ccccc1)c1ccccn1 | 98.7%
27 | CC(=O)c1ccc(NC(=O)CSc2nnc(-c3cc(-c4ccc(Cl)cc4)nc4ccccc34)o2)cc1 | 101%
28 | COC(=O)c1ccc(NC(=O)CSc2nc(-c3ccc(F)cc3)nc3ccccc23)cc1 | 102%
29 | O=C1Nc2ccc(Cl)cc2/C1=N/c1nc(-c2ccc(Cl)cc2)cs1 | 9.52% (active)
30 | COc1cc([C@H](C)c2ccc3ccccc3c2)cc(OC)c1OC | 26.5%
31 | Cc1cc2ccccc2c[n+]1CC(=O)c1ccc(-c2ccccc2)cc1 | 61.8%
32 | C=C(C)[C@@H]1CC[C@]2(C(=O)O)CC[C@]3(C)[C@H](CC[C@@H]4[C@@]5(C)C[C@@H](CC#Cc6ccccc6C)C(=O)C(C)(C)[C@@H]5CC[C@]43C)[C@@H]12 | 31.7%
33 | Nc1c(C(=O)Nc2cccc3ccccc23)sc2nc3c(cc12)COCC3 | 85.5%
34 | COC(=O)[C@]1(C)CCC[C@]2(C)[C@H]3C[C@H]4C(C(C)C)=C[C@]3(CC[C@H]21)[C@@H]1C(=O)N(CCC#N)C(=O)[C@@H]14 | 94.1%
35 | COCCOCCOCc1n(Cc2ccc3ccccc3c2)c2ccccc2[n+]1Cc1ccc2ccccc2c1 | 17.8%
36 | CC(=O)[C@@H]1CC[C@]2(C(=O)O)CC[C@]3(C)[C@H](CC[C@@H]4[C@@]5(C)Cc6c([nH]c7ccccc67)C(C)(C)[C@@H]5CC[C@]43C)[C@@H]12 | 80.5%
37 | N#Cc1c(-c2ccc(F)cc2)c(C#N)c2c(C#N)c(N)nn2c1N | 90.3%

system: KM12 colon; assay: as above; settings: 10 µM unless noted

Row | SMILES | growth
38 | COc1ccc2[nH]c3nc4cnccc4cc3c2c1 | 93.2%
39 | O=C(Nc1ccccc1)NS(=O)(=O)c1c[nH]c(=S)[nH]c1=O | 105%
40 | NCCCn1c2c(c3cc(-c4ccn[nH]4)ccc3c1=O)C(=O)c1ccccc1-2 | 38.7%
41 | COc1cc(-c2csc(NC(=O)Nc3ccc(C(F)(F)F)cc3)n2)cc(OC)c1OC | 7.27% (active)
42 | COc1ccc2c(c1)C1(C(=O)N2)C(C#N)=C(c2ccccc2)Nc2c1c(-c1ccccc1)nn2-c1ccccc1 (centres undefined) | 39.7%
43 | Cc1ccc(C(=O)/C(=C/c2ccc([N+](=O)[O-])cc2)S(=O)Cc2ccccc2)cc1 (centres undefined) | 23.1%
44 | OCCNc1nc(NCCO)nc(Nc2ccc(C3=NN(c4cc(Cl)cc(Cl)c4)C(c4ccc(C(F)(F)F)cc4)C3)cc2)n1 (centres undefined) | 26%
45 | Cc1cnc(-c2ccc(-c3ccc(NC(=O)Nc4c(F)cc(F)cc4F)cc3F)c3c2C(=O)NC3)[nH]1 | 11.7%
46 | O=C(Nc1cccc(-c2cccc(F)c2)c1)C1CCN(Cc2cccc3cccnc23)CC1 | 53.3%
47 | CC(=O)ON1CCCC(P(=O)(OCOC(=O)C(C)(C)C)OCOC(=O)C(C)(C)C)C1=O (centres undefined) | -11.5% (active)
48 | Cc1cnc(SCc2ccc(Cl)cc2Cl)nc1Nc1ccc(Cl)c(Cl)c1 | 89.4%
49 | O=C(O)c1cn(C2CC2)c2cc(N3CCN(Cc4nnc(Nc5ccccc5)o4)CC3)c(F)cc2c1=O | 96.7%
50 | C#Cc1cccc(Nc2ncnc3ccc(NC(=O)c4ccccc4)cc23)c1 | 90%
51 | CCOC(=O)c1c(C)nc2c(c1N)/C(=C/c1ccc[nH]1)C(=O)N2Cc1ccc(C(F)(F)F)cc1 | 81.6%
52 | O=CN1N=C(c2ccc(F)cc2)CC1c1cccc(Nc2ccnc3cc(C(F)(F)F)ccc23)c1 (centres undefined) | 55.9%
53 | Cc1cccc(C)c1NC(=O)CN(CC(C)C)CC(O)COc1ccccc1 (centres undefined) | 100%
54 | COc1ccccc1N1CCN(CCCOc2ccc(C(=O)/C=C3/C(=O)Nc4ccccc43)cc2)CC1 | 59.4%
55 | COc1cc(/C=C/C(=O)/C=C/c2cc3ccc(Cl)cc3n(Cc3ccccc3)c2=O)ccc1O | -52.3% (active)
56 | Cc1cc(C)n(-c2nc(-c3cccs3)c(C#N)c(=O)[nH]2)n1 | 97.9%

Row | SMILES | growth
57 | CN(C)C1=NCCN1 | 100%
58 | N#CCNc1ccc(C(=O)O)cc1 | 105%
59 | COc1ccc2c(c1)/C(=C1\S/C(=N/c3nnc(C)s3)NC1=O)C(=O)N2Cc1ccc(Cl)cc1 | 28.6%
60 | O=C(O)CCNC1CCCCC1 | 99.7%
61 | N#CC1(C#N)C2=C(CCCC2)NC(c2c(F)cccc2Cl)C1(C#N)C#N (centres undefined) | 73.3%
62 | CCOC(=O)/C(=C/c1c(-c2ccccc2)[nH]c2ccccc12)C(=O)c1ccc(Cl)cc1 | 18.6%
63 | S=C(Nc1ccccc1)c1ccccn1 | 99.8%
64 | CC(=O)c1ccc(NC(=O)CSc2nnc(-c3cc(-c4ccc(Cl)cc4)nc4ccccc34)o2)cc1 | 89.3%
65 | COC(=O)c1ccc(NC(=O)CSc2nc(-c3ccc(F)cc3)nc3ccccc23)cc1 | 73.9%
66 | O=C1Nc2ccc(Cl)cc2/C1=N/c1nc(-c2ccc(Cl)cc2)cs1 | 1.73% (active)
67 | COc1cc([C@H](C)c2ccc3ccccc3c2)cc(OC)c1OC | 19.6%
68 | Cc1cc2ccccc2c[n+]1CC(=O)c1ccc(-c2ccccc2)cc1 | 56.7%
69 | C=C(C)[C@@H]1CC[C@]2(C(=O)O)CC[C@]3(C)[C@H](CC[C@@H]4[C@@]5(C)C[C@@H](CC#Cc6ccccc6C)C(=O)C(C)(C)[C@@H]5CC[C@]43C)[C@@H]12 | 20.3%
70 | Nc1c(C(=O)Nc2cccc3ccccc23)sc2nc3c(cc12)COCC3 | 40.7%
71 | COC(=O)[C@]1(C)CCC[C@]2(C)[C@H]3C[C@H]4C(C(C)C)=C[C@]3(CC[C@H]21)[C@@H]1C(=O)N(CCC#N)C(=O)[C@@H]14 | 82.7%
72 | COCCOCCOCc1n(Cc2ccc3ccccc3c2)c2ccccc2[n+]1Cc1ccc2ccccc2c1 | -25.9% (active)
73 | CC(=O)[C@@H]1CC[C@]2(C(=O)O)CC[C@]3(C)[C@H](CC[C@@H]4[C@@]5(C)Cc6c([nH]c7ccccc67)C(C)(C)[C@@H]5CC[C@]43C)[C@@H]12 | 42.2%
74 | N#Cc1c(-c2ccc(F)cc2)c(C#N)c2c(C#N)c(N)nn2c1N | 94.1%
